In PubChem BioAssay one finds z-score and composite z-score data, which are given here for eight compounds.

Assay [1] can be described thus: E. coli DRC41 culture turbidity changes, primary screen, E. coli filamentation inducer project, strain DRC41, OD650, 48 h (AID 1152).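 Also: E. coli MC1000 strain DRC41 lacking acrAB efflux pump and sulA.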 The note with it: E. coli DRC41 (acrAB sulA), higher = more signal, called active from +8 up or from −8 down.
Assay [2] can be described thus: small-molecule binders of probe aLefty1, primary screen, biochemical, small-molecule microarray, 635/667 nm fluorescence (AID 1153).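 Also: score merges spot fluorescence with signal-to-noise ratio from the scanned slide images.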 The note with it: higher = more signal.
Assay [3] in a line: PSAC antagonists in infected red cells, primary screen, cell-based, P. falciparum Indochina, OD700, 1 h (AID 1154). The note with it: P. falciparum Indochina infected RBC osmotic lysis, higher = more signal, called active from +8 up or from −8 down.
Assay [4] is described as follows: PSAC antagonists in infected red cells, primary screen, cell-based, P. falciparum Indochina, OD700, 2 h (AID 1155).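 Also: lysis reports solute entry through the parasite surface anion channel PSAC; channel blockers reduce lysis of infected cells.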 The note with it: P. falciparum Indochina infected erythrocytes, osmotic lysis OD700; higher = more signal, called active from +8 up or from −8 down.
Assay [5] is described as follows: osmotic lysis modulators in infected erythrocytes, primary screen, PSAC antagonist project, cell-based, P. falciparum Indochina, OD700, 3 h (AID 1156). The note with it: higher = more signal, called active from +8 up or from −8 down.
The nature of assay [6]: PSAC antagonists in infected red cells, primary screen, cell-based, P. falciparum Indochina, OD700, 18 h (AID 1157). The note with it: P. falciparum Indochina infected erythrocytes, osmotic lysis OD700, 18 h; higher = more signal, called active from +8 up or from −8 down.
Assay [7] is described as follows: modulators of S6 phosphorylation in cells, primary screen, cell-based, A549, cytoblot, luminescence, serum-stimulated (AID 1158).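 Also: serum-stimulated A549 lung adenocarcinoma cells; signal is phosphorylated S6 detected by cytoblot immunostaining with HRP secondary.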 The note with it: A549 phospho-S6 cytoblot, 5 h, higher = more signal.
Assay [8] addresses NADPH oxidase 2 (Homo sapiens) (UniProt P04839). Put plainly: NOX2-dependent H2O2 signal modulators, primary screen, NOX inhibitor project, cell-based, HEK293-NOX2, PMA-stimulated, Amplex Red fluorescence (AID 1159). Also: test concentration not given here. The note with it: 45 min, higher = more signal, called active from +8 up or from −8 down.
Assay [9] concerns the target NADPH oxidase 4 (Homo sapiens) (UniProt Q9NPH5). Kind of assay: NOX4-dependent H2O2 signal modulators, primary screen, NOX inhibitor project, cell-based, HEK293-NOX4, tetracycline-induced, Amplex Red fluorescence (AID 1160). The note with it: 45 min, higher = more signal, called active from +8 up or from −8 down.
The target in assay [10] is NADPH oxidase 5 (Homo sapiens) (UniProt Q96PH1). Kind of assay: NOX5-dependent H2O2 signal modulators, primary screen, NOX inhibitor project, cell-based, HEK293-NOX5, Amplex Red fluorescence (AID 1161). The note with it: HEK293-NOX5, ionomycin, 45 min, higher = more signal.
A short description of assay [11]: A549 cell viability effects, profiling panel, calcein-AM fluorescence, 48 h, basal (AID 1162). Also: test concentration not given here. The note with it: higher = more signal.
Assay [12] in a line: adipocyte viability effects, profiling panel, cell-based, 3T3-L1 adipocytes, calcein-AM fluorescence, 48 h, basal (AID 1163). Also: test concentration not given here. The note with it: 3T3-L1 adipocytes viability, higher = more signal.
A short description of assay [13]: HepG2 cell viability effects, profiling panel, calcein-AM fluorescence, 48 h, basal (AID 1164). Also: test concentration not given here. The note with it: higher = more signal.
A short description of assay [14]: MM1S cell viability effects, profiling panel, calcein-AM fluorescence, 48 h, basal (AID 1165).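 Also: viability of MM1S multiple myeloma cells under basal unstimulated conditions; test concentration not given here.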 The note with it: higher = more signal.
A short description of assay [15]: basal RPMI8226 viability, no added stimulus, profiling panel, cell-based, calcein-AM fluorescence, 48 h, PK04 Diversity Set (AID 1166).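 Also: cells grown under basal conditions without added stimulus; test concentration not given here.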 The note with it: RPMI8226 myeloma viability, higher = more signal.
The nature of assay [16]: basal HepG2 mitochondrial membrane potential changes, profiling panel, cell-based, JC-1 fluorescence, 24 h, 100 nL compound (AID 1167). Also: test concentration not given here. The note with it: higher = more signal.
Assay [17] is described as follows: basal 3T3-L1 adipocyte mitochondrial potential changes, profiling panel, cell-based, JC-1 fluorescence, 3T3-L1 adipocytes, 24 h, 100 nL compound (AID 1168). Also: test concentration not given here. The note with it: JC-1 mitochondrial fluorescence, higher = more signal, called active from +8 up or from −8 down.
Assay [18] is described as follows: basal RPMI8226 mitochondrial membrane potential changes, profiling panel, cell-based, JC-1 fluorescence, 24 h, 100 nL compound (AID 1169). Also: test concentration not given here. The note with it: RPMI8226 myeloma, JC-1 mitochondrial potential fluorescence, higher = more signal.
The nature of assay [19]: basal MM1S mitochondrial membrane potential changes, profiling panel, cell-based, JC-1 fluorescence, 24 h, 100 nL compound (AID 1170). Also: test concentration not given here. The note with it: higher = more signal.
The nature of assay [20]: A549 lung cancer cell viability effects, profiling panel, resazurin fluorescence, 24 h, PK04 Diversity Set (AID 1171). Also: test concentration not given here. The note with it: higher = more signal, called active from +8 up or from −8 down. Background: Resazurin is reduced to fluorescent resorufin, in cell work by metabolically active cells.

Activity calls are given as the source filed them.

NADPH oxidase 4 (Homo sapiens), sequence (Q9NPH5 whole entry, looked up): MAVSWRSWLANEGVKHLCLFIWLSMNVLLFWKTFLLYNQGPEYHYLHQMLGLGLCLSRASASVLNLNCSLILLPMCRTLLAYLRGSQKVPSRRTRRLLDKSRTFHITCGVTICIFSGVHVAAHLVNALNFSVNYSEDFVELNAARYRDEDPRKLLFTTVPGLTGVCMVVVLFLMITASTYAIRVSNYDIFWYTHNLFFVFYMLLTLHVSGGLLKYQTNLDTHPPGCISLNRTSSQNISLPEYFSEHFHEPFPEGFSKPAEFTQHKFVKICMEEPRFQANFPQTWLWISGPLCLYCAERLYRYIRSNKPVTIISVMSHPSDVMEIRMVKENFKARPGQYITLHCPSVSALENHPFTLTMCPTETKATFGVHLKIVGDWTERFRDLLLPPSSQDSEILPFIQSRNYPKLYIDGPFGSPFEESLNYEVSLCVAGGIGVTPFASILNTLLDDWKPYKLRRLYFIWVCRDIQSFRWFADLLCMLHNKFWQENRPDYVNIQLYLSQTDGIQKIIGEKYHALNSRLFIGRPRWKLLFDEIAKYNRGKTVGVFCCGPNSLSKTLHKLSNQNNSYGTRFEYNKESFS
NADPH oxidase 2 (Homo sapiens), sequence (P04839 whole entry, looked up): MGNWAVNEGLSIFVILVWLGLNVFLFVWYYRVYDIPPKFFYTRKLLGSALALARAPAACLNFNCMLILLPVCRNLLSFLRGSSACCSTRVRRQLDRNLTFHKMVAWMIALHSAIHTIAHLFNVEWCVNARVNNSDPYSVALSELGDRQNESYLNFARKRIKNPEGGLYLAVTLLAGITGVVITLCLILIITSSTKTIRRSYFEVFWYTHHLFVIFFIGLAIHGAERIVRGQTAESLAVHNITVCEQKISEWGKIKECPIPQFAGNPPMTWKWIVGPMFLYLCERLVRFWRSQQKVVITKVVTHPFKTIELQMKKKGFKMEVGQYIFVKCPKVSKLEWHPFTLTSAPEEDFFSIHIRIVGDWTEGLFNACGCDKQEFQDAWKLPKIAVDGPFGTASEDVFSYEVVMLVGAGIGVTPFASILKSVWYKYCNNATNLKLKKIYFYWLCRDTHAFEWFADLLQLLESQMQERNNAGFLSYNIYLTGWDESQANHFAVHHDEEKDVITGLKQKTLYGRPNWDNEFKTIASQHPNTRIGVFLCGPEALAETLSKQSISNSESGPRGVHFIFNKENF
NADPH oxidase 5 (Homo sapiens), sequence (Q96PH1 whole entry, looked up): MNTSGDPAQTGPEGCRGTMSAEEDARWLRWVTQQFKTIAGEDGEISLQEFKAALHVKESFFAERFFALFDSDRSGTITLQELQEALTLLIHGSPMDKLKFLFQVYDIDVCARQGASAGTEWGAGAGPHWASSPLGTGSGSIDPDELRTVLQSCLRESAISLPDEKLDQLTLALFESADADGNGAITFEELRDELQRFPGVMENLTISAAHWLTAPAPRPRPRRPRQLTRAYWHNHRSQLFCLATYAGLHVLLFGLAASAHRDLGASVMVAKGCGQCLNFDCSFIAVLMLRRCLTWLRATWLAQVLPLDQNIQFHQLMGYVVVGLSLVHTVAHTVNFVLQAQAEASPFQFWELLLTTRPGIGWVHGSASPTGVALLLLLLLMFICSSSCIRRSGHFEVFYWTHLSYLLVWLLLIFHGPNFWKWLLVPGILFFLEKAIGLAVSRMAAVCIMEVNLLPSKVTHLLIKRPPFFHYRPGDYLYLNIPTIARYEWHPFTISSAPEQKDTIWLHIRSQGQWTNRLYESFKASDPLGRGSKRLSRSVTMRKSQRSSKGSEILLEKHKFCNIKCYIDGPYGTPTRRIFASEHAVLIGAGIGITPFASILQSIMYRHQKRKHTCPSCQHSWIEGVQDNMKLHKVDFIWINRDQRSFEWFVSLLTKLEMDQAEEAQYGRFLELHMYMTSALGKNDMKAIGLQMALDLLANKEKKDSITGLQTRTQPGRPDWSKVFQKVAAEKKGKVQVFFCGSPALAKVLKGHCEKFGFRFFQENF

Take `C=CC[C@@]1(C(=O)N(C)C)N=C(c2ccc(OCCCO)cc2)O[C@@H]1c1ccccc1CN=[N+]=[N-]`: the z-score in assay [1] is 1.34 (inactive); in [3], 23.1 (active); in assay [4], 6.73 (inactive); in assay [5], 1.93 (inactive); in assay [6], 1.26 (inactive); in assay [7] it was -0.354. Besides, the z-score was 1.85 (inactive) in assay [8]; 0.736 (inactive) in assay [9]; -1.42 in [10]; 1.01 in assay [11]; -0.114 in [12]; 1.41 in assay [13]. The z-score in [14] was -1.81; in assay [15], -1.58; in assay [16], 1.67; in [17], 0.53 (inactive); in [18], -0.797; in assay [19] it was -0.479. In assay [20], the z-score was 0.189 (inactive). Further, the composite z-score in assay [2] was determined as 0.0513.
Consider `COCCOC(=O)N1C(=O)[C@@]2(c3cc(C#CCNC(N)=O)ccc31)[C@H](C(=O)Nc1nc3ccccc3s1)[C@H]1C(=O)O[C@H](c3ccccc3)[C@H](c3ccccc3)N1[C@@H]2c1ccccc1OCCO`, for which the z-score is 1.14 (inactive) in assay [1]; 2.15 (inactive) in [3]; 0.215 (inactive) in assay [4]; 0.483 (inactive) in assay [5]; -1.08 (inactive) in [6]; 2.18 in assay [7]. The z-score is 1.41 (inactive) in [8]; 0.695 (inactive) in assay [9]; 0.934 in [10]; 1.01 in [11]; 0.706 in assay [12]; -0.0995 in [13]. Also, the z-score in assay [14] was 0.223; in [15], 0.405; in assay [16], -2.73; in assay [17] it was 2.4 (inactive); in assay [18] it was -0.981; in assay [19], -1.64. Moreover, the z-score in assay [20] was -1.29 (inactive). In assay [2], the composite z-score was determined as 0.646.
As for `CC(C)(C)N1CC=CC23O[C@@H]4C=CCOC(=O)[C@@H]4[C@H]2C(=O)N(CCO)[C@@H]3C1=O` (stereo not given in full), the z-score in assay [1] is -0.476 (inactive); in [3], 0.55 (inactive); in [4] it was 0.184 (inactive); in assay [5], 0.0221 (inactive); in assay [6], 0.526 (inactive); in assay [7], -0.694. The z-score in assay [8] is 1.09 (inactive); in [9] it was 1.32 (inactive); in assay [10] it was 1.59; in assay [11], -0.247; in [12], -0.229; in assay [13], -0.112. In addition, the z-score is 0.0476 in [14]; -0.46 in assay [15]; -0.731 in assay [16]; 0.316 (inactive) in assay [17]; 0.0281 in assay [18]; -0.537 in assay [19]. Besides, the z-score in assay [20] was -0.465 (inactive). In [2], this compound yielded a composite z-score of -0.0967.
Take `CC(C)(C)OC(=O)CC[C@@]1(C(=O)NCCN2CCOCC2)N=C(c2ccc(OCCCO)cc2)O[C@@H]1c1ccccc1CN=[N+]=[N-]`: the z-score in [1] was -0.936 (inactive); in [3], 24.4 (active); in [4], 11.3 (active); in assay [5] it was 0.0031 (inactive); in assay [6] it was 1.21 (inactive); in assay [7] it was -0.464. Also, the z-score in assay [8] is 0.73 (inactive); in assay [9], 1.46 (inactive); in assay [10] it was 1.54; in assay [11], -0.34; in [12], -0.502; in assay [13], 0.463. The z-score was -0.0725 in [14]; -0.749 in assay [15]; 0.777 in [16]; -0.916 (inactive) in assay [17]; -0.29 in assay [18]; -0.586 in assay [19]. In addition, in assay [20], the z-score is 0.973 (inactive). The compound also came in with a composite z-score in assay [2] of -0.0255.
Regarding `CC(C)(C)N1CC=CC23O[C@@H]4/C=C\CCCOC(=O)C4[C@H]2C(=O)N(CCCO)[C@@H]3C1=O` (stereo not given in full), the z-score in assay [1] was -0.455 (inactive); in [3] it was 0.46 (inactive); in assay [4], 0.223 (inactive); in assay [5] it was -0.772 (inactive); in assay [6], 0.429 (inactive); in assay [7], 0.0241. Further, the z-score in assay [8] is 1.63 (inactive); in assay [9], 0.724 (inactive); in assay [10], 2.51; in assay [11] it was -0.377; in [12], 1.1; in assay [13] it was 0.0723. Moreover, the z-score was -0.112 in [14]; -0.0698 in assay [15]; -0.794 in assay [16]; 0.822 (inactive) in [17]; 0.233 in assay [18]; 0.229 in assay [19]. The z-score in assay [20] was 0.114 (inactive). Further, the composite z-score in assay [2] stood at 0.0927.
Consider `COC(=O)[C@@]1(Cc2ccccc2)[C@H]2c3cc(C(=O)N(C)C)n(Cc4ccc(S(C)(=O)=O)cc4)c3C[C@H]2CN1C(=O)c1ccccc1`, for which the z-score in assay [1] is -1.77 (inactive); in [3] it was 1.5 (inactive); in [4], 0.542 (inactive); in [5], 1.95 (inactive); in assay [6] it was 0.814 (inactive); in [7] it was 0.393. The z-score in [8] is 1.12 (inactive); in assay [9] it was -2.78 (inactive); in assay [10], -2.6; in assay [11], -1.12; in assay [12], 1.09; in assay [13], -0.827. In addition, the z-score in assay [14] was 0.0168; in assay [15] it was -1.39; in assay [16], 2.64; in assay [17] it was -1.06 (inactive); in assay [18] it was -0.656; in assay [19] it was 0.485. The z-score in [20] was -1.59 (inactive). For the same compound, in [2], the composite z-score came out at 0.71.
Take `CC[C@@H]1C=C(C(=O)O)[C@H](c2ccc(OC)cc2)N1S(=O)(=O)c1ccc(C)cc1`: the z-score in [1] is -1.46 (inactive); in assay [3] it was 0.785 (inactive); in assay [4], 0.453 (inactive); in [5], -0.51 (inactive); in [6], 0.437 (inactive); in [7] it was -0.458. Moreover, the z-score in [8] was 0.339 (inactive); in [9], -0.517 (inactive); in assay [10], -0.215; in [11] it was -0.0984; in assay [12] it was -0.32; in [13] it was -0.183. Also, the z-score was 0.107 in [14]; -0.23 in assay [15]; -0.955 in assay [16]; -0.687 (inactive) in assay [17]; -0.168 in assay [18]; -0.273 in assay [19]. Also, the z-score in assay [20] was -0.599 (inactive). Also, the composite z-score in [2] was -0.0449.
As to `CC(C)C(=C=CC[C@H](O)c1ccccc1OCCO)C[C@H](O)COCc1ccccc1`, the z-score in assay [1] was -0.188 (inactive); in [3], 13.2 (active); in [4], 2.13 (inactive); in assay [5] it was 1.54 (inactive); in assay [6] it was 1.21 (inactive); in [7], -0.181. Besides, the z-score is -1.34 (inactive) in assay [8]; -1.44 (inactive) in assay [9]; -2.38 in assay [10]; 0.827 in assay [11]; -0.0066 in assay [12]; 0.245 in assay [13]. Also, the z-score in assay [14] was -2.9; in assay [15], -1.15; in assay [16], -0.0954; in assay [17], -0.307 (inactive); in assay [18] it was -0.823; in assay [19], -0.662. In assay [20], the z-score was -0.0334 (inactive). This compound also displayed a composite z-score in assay [2] of -0.174.
